Screens from PubChem BioAssay.
In the library only some 21% were active in any assay of this set; here they are far more common.
Pf growth 96h – P. falciparum growth inhibition at 96 hours; Potency, µM (titrated, usually from 28.7 µM), actives largely listed as inhibitors; AID 504834; P. falciparum luciferase reporter growth, 96 h; 320,000 tested, 6.9% active
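P. falciparum expressing integrated firefly luciferase grown in erythrocytes (2% hematocrit, 0.05% parasitemia final) with compounds for 96 hours at 37 C, 5% CO2. Growth inhibition read as loss of luminescence after adding luciferase detection reagent.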
SARS PLP yeast – inhibitors of SARS-CoV papain-like protease in yeast; AID 485353; S. cerevisiae expressing SARS-CoV PLpro, growth rescue; 330,000 tested, 0.19% active; Potency, µM (top dose mostly 32.9 µM), usual class: activators; calls by dose curve; note: nearly all actives have a fitted effect of over 55% in size
CHX counter – affects cycloheximide protein synthesis inhibition readout, counter-screen | 300,000 tested, 12% active | cell reporter, cycloheximide protein synthesis inhibition counterscreen | max response, %; in the data active = max response mostly above about 13%, no sharp cut-off; inactive = mostly below about 14%; note: read at 38.3 µM for the half of the compounds with a filed dose
NS1 inh – inhibitors of influenza NS1 protein function | Potency, µM (top dose mostly 46.1 µM) | 270,000 tested, 0.4% active; calls by dose curve; note: actives are rising curves; nearly all actives have a fitted effect of over 50% in size
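Recovery from NS1-induced slow growth read by OD600 in budding yeast switched to galactose assay medium (pH 6.0, -URA) at 1:100 dilution. Compound 23 nl per well; the matching strain lacking NS1 serves as control.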
Pf growth 48h – P. falciparum growth inhibition at 48 hours (one generation) | P. falciparum luciferase growth in erythrocytes, 48 h | Potency, µM (top dose mostly 28.7 µM), most hits filed as inhibitors | 310,000 tested, 5.9% active | AID 504832
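Firefly luciferase activity from engineered P. falciparum reports growth; inhibitors lower the luminescent signal. Cultures contained 2% hematocrit erythrocytes at 0.1% final parasitemia.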
Shiga toxin inh – blocks Shiga toxin action in Vero cells; Vero cells, Shiga toxin protein synthesis inhibition reporter; 290,000 tested, 9.2% active; inhibition, % at 38.7 µM; in the data active = inhibition mostly above about 28%, no sharp cut-off; inactive = mostly below about 43%
Large screens that a line does not name were inactive. Unless noted, calls come from the whole dose curve; as a rule, active = well fitted inhibition curve with a large enough effect; inconclusive = small, poorly fitted or top-dose-only effect, or another doubt; inactive = no such curve, though single readings can be large or run the other way.

CN(C)c1ccc(/C=N/NC(=O)c2ccc3c(c2)OCCO3)cc1	CHX counter 34, Shiga toxin inh 48
CCOc1ccc(NC(=O)CN(c2ccc(OC)c(OC)c2)S(=O)(=O)c2ccc(C)cc2)cc1	none
Cc1ccc(C(=O)NC2CCN(CC(=O)NC3CCC(C)CC3)CC2)cc1 (stereo not drawn)	Pf growth 48h inconclusive
O=C(O)c1ccc(Nc2nc3c(s2)CCCC3)cc1	none
CN(C)C(=S)Nc1ccc2ccccc2c1	SARS PLP yeast inconclusive
COc1ccccc1-c1c(C)nn2c(N3CCCCCC3)cc(C)nc12	Pf growth 96h 9.3µM, Pf growth 48h 10µM
Cc1ccccc1-n1c(C)nnc1SCc1cc(=O)oc2ccc3ccccc3c12	Pf growth 96h 15µM
O=C(Nc1ccc(Cl)c(Cl)c1)Nc1ccon1	CHX counter 18
Fc1ccc(-[n+]2nc(Nc3ccccc3)sc2-c2c3ccccc3cc3ccccc23)cc1	Pf growth 96h inconclusive, CHX counter 32.0, Pf growth 48h inconclusive, Shiga toxin inh 40.7 (no result: NS1 inh)
Cc1ccccc1C(=O)N(C)c1ccccc1C(=O)NCc1ccccc1	none
O=C(N/N=C/c1ccc(OC(F)F)cc1)c1cccc(S(=O)(=O)N2CCOCC2)c1	none (no result: NS1 inh)
CC1=CS(=O)(=O)CC1SC(=S)N(C)C1CCS(=O)(=O)C1 (stereo not drawn)	none (no result: NS1 inh)
CCOCCCNC(=S)Nc1cc(C)cc(C)c1	none
Fc1ccc(F)c(NC(=S)NCCc2ccccc2)c1	CHX counter 30.0, Shiga toxin inh 95.8 (no result: NS1 inh)
O=C(Nc1ccc2snnc2c1)N1CCCCC1	CHX counter 19
Cc1ccc(Nc2nc(N)nc(CSc3nnc(-c4ccncc4)o3)n2)cc1	CHX counter 14.1, NS1 inh inconclusive, Shiga toxin inh 48.0 (no result: Pf growth 96h)
O=C(Nc1cccc(-c2cnc3ccccc3n2)c1)C1CC(=O)N(c2ccccc2)C1 (stereo not drawn)	none
COc1ccc(N2CC(C(=O)N3CCN(C(=O)c4ccco4)CC3)CC2=O)cc1 (stereo not drawn)	none
COc1cc(NS(=O)(=O)c2ccc(Nc3nc(-c4cccc([N+](=O)[O-])c4)cs3)cc2)nc(OC)n1	Pf growth 96h inconclusive
S=C(NCc1cccnc1)Nc1ccc(Oc2ccccc2)cc1	Pf growth 48h inconclusive
CCn1c(SCC(=O)O)nnc1-c1cccnc1	none
COC(=O)c1ccccc1OCCOc1ccccc1C(=O)OC	none
Cc1sc2nc(CN3CCCCC3)nc(Nc3ccc4c(c3)OCCO4)c2c1C	Pf growth 96h inconclusive, Pf growth 48h 9.3µM
CCn1c(SCC(=O)Nc2nnc(C)s2)nc2c(c1=O)SC(C)C2 (stereo not drawn)	Pf growth 48h inconclusive
COc1ccc(CC2(CO)CCN(Cc3ccc4nsnc4c3)CC2)cc1	Pf growth 96h inconclusive
COc1cc2c(cc1NC(=S)Nc1cccc3ccccc13)oc1ccccc12	CHX counter 35, Shiga toxin inh 103 (no result: Pf growth 96h)
Cn1c(=O)c2c(Nc3ccc(F)cc3)cc(=O)n(-c3ccccc3)c2n(C)c1=O	Pf growth 96h inconclusive, Pf growth 48h 2.33µM
CC(NC(=O)Cc1ccc(Br)cc1)c1ccccc1 (stereo not drawn)	Pf growth 96h inconclusive
O=C(Oc1ccc(-c2cnc3ccccc3n2)cc1)c1ccc(Br)o1	none (no result: Pf growth 48h)
Cc1[nH]nc(N)c1N=Nc1ccc(Br)cc1	CHX counter 28.8, Shiga toxin inh 40.8
Cc1ccc2oc(C(=O)NCC(c3ccco3)N(C)C)c(C)c2c1 (stereo not drawn)	CHX counter 40.7, Shiga toxin inh 74.9
CCOC(=O)C1(CCc2ccccc2)CCN(C2CCSCC2)CC1	none
Cc1ccc(NC(=O)CCN2CCC(C(N)=O)CC2)cc1	none (no result: Shiga toxin inh)
Cc1ccc(N/N=C/c2ccc3c(c2)OCCO3)cc1Cl	CHX counter 55, Pf growth 48h inconclusive, Shiga toxin inh 28
COc1ccc(/C=N/NC(=S)N[C@H]2CC3CCC2C3)cc1 (stereo partly drawn)	Pf growth 96h 5.22µM, CHX counter 12.9, Pf growth 48h 4.15µM
Cc1ccc(NC(=S)NCc2ccc(Cl)cc2)c(C)c1	Pf growth 96h inconclusive, NS1 inh inconclusive, Pf growth 48h 10µM
CC(C)Cc1cc(C(=O)NCc2ccco2)no1	Pf growth 96h inconclusive, CHX counter 32, Shiga toxin inh 52
COc1ccc(C2c3c(oc4ccc(Cl)cc4c3=O)C(=O)N2CCN2CCOCC2)cc1 (stereo not drawn)	CHX counter 13, Pf growth 48h inconclusive
O=C(COc1ccc(S(=O)(=O)N2CCCC2)cc1)N1CCCCC1	none
N#Cc1c(NC(=O)CSc2nnc(-c3ccccc3)o2)sc2c1CCCC2	CHX counter 16, Pf growth 48h inconclusive, Shiga toxin inh 52
c1ccc(-c2ncc(CSc3nncn3-c3ccccc3)s2)cc1	Pf growth 96h inconclusive (no result: Pf growth 48h)
COc1ccc(-c2coc3cc(O[C@@H]4O[C@H](CO)[C@@H](O)[C@H](O)[C@H]4O)c(OC)cc3c2=O)cc1	none (no result: Pf growth 96h, CHX counter, NS1 inh, Pf growth 48h, Shiga toxin inh)
CC(=O)Nc1ccc(-c2csc(N/N=C\c3ccncc3)n2)cc1	Pf growth 96h inconclusive, Pf growth 48h inconclusive
C/C(=N\Nc1nccnc1Cl)c1ccc(O)cc1	Pf growth 96h 7.38µM, CHX counter 25.6, Shiga toxin inh 28.7
COc1ccc(NC(=O)Nc2cccnc2)c(OC)c1	none
CCOC(=O)c1cc(-c2csc(Nc3c(C)cc(C)cc3C)n2)on1	none
COc1cc(C(=O)OC2CC3CCC2(C)C3(C)C)ccc1OC(C)=O (stereo not drawn)	Pf growth 96h inconclusive, CHX counter 15.7, Pf growth 48h inconclusive
O=C(Cc1ccc(Cl)cc1)Nc1cccc(C(=O)Nc2ccccc2C(=O)O)c1	none
CC(=O)c1sc(NC(=O)COc2ccc(Cl)cc2Cl)nc1C	Pf growth 96h inconclusive
C=CCn1c(SCCCCCC)nc(O)cc1=O	Pf growth 96h 6.57µM, NS1 inh inconclusive
Cc1cccc(C2c3[nH]c4ccccc4c3CCN2C(=O)c2ccc(=O)[nH]c2)n1 (stereo not drawn)	Pf growth 48h inconclusive
CC1CN(Cc2c(O)ccc3c(=O)c(-c4ccccc4)coc23)CC(C)O1 (stereo not drawn)	none
COc1ccc(-c2cc3nc[nH]c(=O)c3s2)cc1	CHX counter 35 (no result: Pf growth 96h)
O=C(CN1C(=O)C2C3C=CC(C3)C2C1=O)OCC(=O)c1ccc(Cl)cc1 (stereo not drawn)	none
O=C(CSc1nnnn1C1CCCC1)c1ccc2c(c1)OCCO2	Pf growth 96h inconclusive, CHX counter 33
